Results from the supplement of paper PMC6555819.

test system: THRa homodimer (NR concentration 90 nM); assay: PBM binding z-score (relative to random genomic background probes); higher = stronger binding; sequences stand for … in GC…GCGATTGACAGCGTAGAATGAAGG
Outline: (§1)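 For binding z-scores, the reference was random background probes on custom Agilent 4×180K protein-binding microarrays. These arrays were incubated 1 h with ligand-free nuclear receptor dimers in PBS pH 7.4, 2% milk, 0.02% Triton X-100, 1 mM DTT, 0.2 mg/mL BSA and 0.4 mg/ml salmon testes DNA. Fluorescence was scanned after antibody detection of each partner (one per run) and regression-normalized.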

| Sequence | PBM binding z-score |
| --- | --- |
| CCGAGTAGATTATGGGGCATTCAGGCAACGGTGA | -0.141 |
| CGTCAAAGATCAACTAAGGTAACGTAAAGCACGC | 1.79 |
| ACTATTAGCTGAGACGAGGGCAACCGATAGGTTG | 0.251 |
| ATCTCTAGGTAAGAATCAGTTCAGTGAAGAACGC | 0.68 |
| CTAGAAAGGTCGTGCTCAGGTGAGTATACCAAAC | 0.909 |
| TATTGTAGATCAACAGGAGGTTAAGAAAGATCGA | -0.471 |
| CCTGCTAGGTCAATGTTCAGCTAAAGCAGCTCGC | 0.628 |
| TCATATAGGTACATGCTAGGTGAAAGTCCGATCT | 0.723 |
| TTTCGGAGGACACGAAAGGTCAGAGCTCGACATC | 1.39 |
| CAGCCTAGGTCAGGGCCAGTCTAGGAGGAACGTT | 0.28 |
| TTACCAAGATGAAGGTCGTTGATCCCTCTGTAGA | -0.149 |
| TTACCAAGGTGAGCAGAGGTCGTTGATCCAACTC | 0.587 |
| TCATATAGGTAAACAGGTTAAAGTCCGTAAGTTA | 0.613 |
| TCGAGTAGGTTAGTCTGGGCATTCAGCCAACATA | -0.454 |
| GCTCGGAGGACAAGGTCAGAGCATTGTCCGTAGA | 1.51 |
| GATACAGGGTCAGCTAGAGGACAGAGTATGGAAA | 1.05 |
| ACTAGCAGGCCAAGTTTCGGTCACTCAAACAAAG | 0.212 |
| AGTACAGGGTCATCGTAGGCCAGAGTACGCACAG | 1.57 |
| ATCTCTCGGTAACCAAGTTCAGTGAATGCCGAAC | 0.603 |
| GATACAGGGTCAGCTAGAGGCCAGAGTGTGGAAA | 0.703 |

| Sequence | PBM binding z-score |
| --- | --- |
| TAGCCTAGGTCAGATCGGGCCAGTAGACGCTATA | -0.385 |
| CGTCCAAGGTTATAGGAGGTCAGTGAAGACAGAT | 1.69 |
| TTACCAAGATGAGCTGAGGTCGTTGATCCAACTC | 1.56 |
| CTCAAAAGGTCGTGCTCAGGTGAGTATACCAAAC | 1.02 |
| TCGAGTAGGTTATCAATGGGGCATTCAGCTTTCT | -0.223 |
| CGAACTAGGTGAGAACAGGACAGTGAAGGATGAT | 0.0768 |
| GATAGAGGGTCAGCTAGAGGCCAGAGTATGGAAA | -0.103 |
| CGAACTAGGTCTGAACAGGACAGTGAAGGATGAT | -0.761 |
| TCTTGGAGATCAAGCAGGTTAAGAAAGCCTGAGT | -0.604 |
| CTCGAAAAGTCGTGCTCAGGTGAGTATACCAAAC | 0.807 |
| GCTAGTTGGTCAGTAAAAGGTCAGACACCGGTCG | 0.737 |
| CCTATTAGTTGACCATAGGGGCAACCGAAGCTCG | 0.596 |
| TCATATAGCTAAACAGGTGAAAGTCCGTAAGTTA | -0.358 |
| ATTTACGGGTCAACGAGGTTATAGCACGCGTATA | 1.43 |
| ACTATTAGTTGAGACGAAGGCAACCGATAGGTTG | -0.7 |
| ATCGAAAGGTCGTGAGGTGAGTGTACAGAAAGGC | 1.71 |
| TCGAGTAGGTTAGGGGCCTTCAGAATGGCGTCGA | -0.629 |
| CAAACTAGGTCACGAAAGATCAAAGTCGAATGAC | 1.43 |
| AGCACGAGGGCAATGAGTTGATAGCACGGGTGGC | -0.487 |
| TATACAGGGTCAAAGGCCAGCGTACGAATGTCGA | 0.731 |

test system: VDR:RXRa (NR concentration 270 nM, RXRa partner concentration 90 nM); assay: as above
Outline: as §1

| Sequence | PBM binding z-score |
| --- | --- |
| CCGAGTAGATTATGGGGCATTCAGGCAACGGTGA | -0.214 |
| CGTCAAAGATCAACTAAGGTAACGTAAAGCACGC | 0.78 |
| ACTATTAGCTGAGACGAGGGCAACCGATAGGTTG | 0.232 |
| ATCTCTAGGTAAGAATCAGTTCAGTGAAGAACGC | 0.845 |
| CTAGAAAGGTCGTGCTCAGGTGAGTATACCAAAC | 3.1 |
| TATTGTAGATCAACAGGAGGTTAAGAAAGATCGA | 0.587 |
| CCTGCTAGGTCAATGTTCAGCTAAAGCAGCTCGC | 1.05 |
| TCATATAGGTACATGCTAGGTGAAAGTCCGATCT | 0.884 |
| TTTCGGAGGACACGAAAGGTCAGAGCTCGACATC | 3.54 |
| CAGCCTAGGTCAGGGCCAGTCTAGGAGGAACGTT | 0.0507 |
| TTACCAAGATGAAGGTCGTTGATCCCTCTGTAGA | 0.991 |
| TTACCAAGGTGAGCAGAGGTCGTTGATCCAACTC | 3.68 |
| TCATATAGGTAAACAGGTTAAAGTCCGTAAGTTA | 1.88 |
| TCGAGTAGGTTAGTCTGGGCATTCAGCCAACATA | -0.0618 |
| GCTCGGAGGACAAGGTCAGAGCATTGTCCGTAGA | 1.5 |
| GATACAGGGTCAGCTAGAGGACAGAGTATGGAAA | 3.75 |
| ACTAGCAGGCCAAGTTTCGGTCACTCAAACAAAG | -0.204 |
| AGTACAGGGTCATCGTAGGCCAGAGTACGCACAG | 5.08 |
| ATCTCTCGGTAACCAAGTTCAGTGAATGCCGAAC | 2.72 |
| GATACAGGGTCAGCTAGAGGCCAGAGTGTGGAAA | 3.39 |

| Sequence | PBM binding z-score |
| --- | --- |
| TAGCCTAGGTCAGATCGGGCCAGTAGACGCTATA | 0.169 |
| CGTCCAAGGTTATAGGAGGTCAGTGAAGACAGAT | 4.85 |
| TTACCAAGATGAGCTGAGGTCGTTGATCCAACTC | 1.35 |
| CTCAAAAGGTCGTGCTCAGGTGAGTATACCAAAC | 3.5 |
| TCGAGTAGGTTATCAATGGGGCATTCAGCTTTCT | 0.361 |
| CGAACTAGGTGAGAACAGGACAGTGAAGGATGAT | -0.123 |
| GATAGAGGGTCAGCTAGAGGCCAGAGTATGGAAA | 2.45 |
| CGAACTAGGTCTGAACAGGACAGTGAAGGATGAT | -0.557 |
| TCTTGGAGATCAAGCAGGTTAAGAAAGCCTGAGT | 1.04 |
| CTCGAAAAGTCGTGCTCAGGTGAGTATACCAAAC | -0.141 |
| GCTAGTTGGTCAGTAAAAGGTCAGACACCGGTCG | 2.38 |
| CCTATTAGTTGACCATAGGGGCAACCGAAGCTCG | 0.497 |
| TCATATAGCTAAACAGGTGAAAGTCCGTAAGTTA | 0.43 |
| ATTTACGGGTCAACGAGGTTATAGCACGCGTATA | 8.05 |
| ACTATTAGTTGAGACGAAGGCAACCGATAGGTTG | -0.504 |
| ATCGAAAGGTCGTGAGGTGAGTGTACAGAAAGGC | 3.63 |
| TCGAGTAGGTTAGGGGCCTTCAGAATGGCGTCGA | -0.482 |
| CAAACTAGGTCACGAAAGATCAAAGTCGAATGAC | 3.03 |
| AGCACGAGGGCAATGAGTTGATAGCACGGGTGGC | 5.06 |
| TATACAGGGTCAAAGGCCAGCGTACGAATGTCGA | 4.73 |
